Experimental findings from PubChem BioAssay are described below.

Activity calls are given as the source filed them.

Experiment [1] concerns PRMT1 (protein arginine N-methyltransferase 1). Put plainly: small molecules binding arginine methyltransferase PRMT1 – biochemical, small-molecule microarray, 635 nm fluorescence, primary screen (AID 1088).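 Further: binding of Prmt1 protein to compounds spotted on small-molecule microarray slides.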 Conditions: higher = more signal.
Experiment [2] in a line: growth effects on S. cerevisiae YJM789 – YJM789 clinical isolate, OD600, 24 h, basal, primary screen (AID 1089).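 Further: growth of clinical yeast isolate S. cerevisiae YJM 789 seeded 1000 cells per well; test concentration not given here.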 The following applies: higher = more signal, called active from +8 up or from −8 down.
A short description of experiment [3]: S. pombe growth modifiers, basal conditions – strain 972, OD600, 24 h, no modulator, primary screen (AID 1090).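 Further: basal condition with compound alone and no growth modifier present; test concentration not given here.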 Conditions: S. pombe 972 growth, higher = more signal, called active from +8 up or from −8 down.
Experiment [4] can be described thus: budding yeast growth modifiers under rapamycin – strain BY4716, OD600, 96 h, primary screen (AID 1091). Further: test concentration not given here. The following applies: S. cerevisiae BY4716 + rapamycin, higher = more signal, called active from +8 up or from −8 down.
In experiment [5] the target is Torsin-1A-interacting protein 2 (Homo sapiens) (UniProt Q8NFQ8). Put plainly: small molecules binding lysate-expressed LULL1 – cell lysate, human LULL1 lysate, 635/667 nm fluorescence, primary screen (AID 1092).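 Further: probe is lysate of COS7 cells overexpressing human LULL1; score merges per-feature 667 nm fluorescence with signal-to-noise.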 The following applies: small-molecule microarray, hLULL1 lysate binding, 635 nm fluorescence; higher = more signal.
Chain of Torsin-1A-interacting protein 2 (Homo sapiens) (Q8NFQ8 whole entry, looked up): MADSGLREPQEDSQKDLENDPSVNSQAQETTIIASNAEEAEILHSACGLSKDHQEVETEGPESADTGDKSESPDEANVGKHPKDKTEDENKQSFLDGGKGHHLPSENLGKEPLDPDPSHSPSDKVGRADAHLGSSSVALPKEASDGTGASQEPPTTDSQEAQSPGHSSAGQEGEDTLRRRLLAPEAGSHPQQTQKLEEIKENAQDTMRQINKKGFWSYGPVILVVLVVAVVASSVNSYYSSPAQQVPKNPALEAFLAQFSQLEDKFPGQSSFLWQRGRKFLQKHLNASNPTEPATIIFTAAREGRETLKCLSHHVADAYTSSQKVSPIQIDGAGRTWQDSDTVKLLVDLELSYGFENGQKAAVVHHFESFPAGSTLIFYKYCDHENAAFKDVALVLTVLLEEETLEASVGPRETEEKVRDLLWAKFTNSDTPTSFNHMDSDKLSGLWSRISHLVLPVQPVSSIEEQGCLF
A short description of experiment [6]: optical density change of DRC41 E. coli – strain DRC41, OD650, 24 h, E. coli filamentation project, primary screen (AID 1093).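 Further: MC1000 strain lacking acrAB efflux and sulA so SOS filamentation is blocked; test concentration not given here.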 The following applies: E. coli DRC41 growth, higher = more signal, called active from +8 up or from −8 down.
The nature of experiment [7]: probe aLefty2 binding to arrayed compounds – biochemical, biotinylated probe, 635/667 nm fluorescence, primary screen (AID 1094).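 Further: score merges spot fluorescence near 667 nm with spot signal-to-noise ratio.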 The following applies: small-molecule microarray, higher = more signal.
For experiment [8], the system named is Noggin (protein binding on small-molecule microarray). Put plainly: small molecules binding Noggin protein – biochemical, 635/667 nm fluorescence, primary screen (AID 1095).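 Further: score merges 667 nm feature fluorescence with signal to noise over triplicate slides.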 Conditions: 635 nm fluorescence, higher = more signal.
Experiment [9] addresses Neurogenic locus notch homolog protein 3 (Homo sapiens) (UniProt Q9UM47). Nature of the experiment: small molecules binding NOTCH3 protein – biochemical, 635/667 nm fluorescence, primary screen (AID 1096). The following applies: small-molecule microarray, 635 nm fluorescence, higher = more signal.
The nature of experiment [10]: probe aEGFR binding to arrayed compounds – biochemical, biotinylated probe, 635/667 nm fluorescence, primary screen (AID 1097).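 Further: probe is a biotinylated anti-EGFR antibody binding compounds printed on slides; score combines fluorescence near 667 nm and signal to noise of each spot.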 Conditions: small-molecule microarray, higher = more signal.
Experiment [11] concerns Plasmodium falciparum Sir2 (PF13_0152, Sir2A). Nature of the experiment: Plasmodium falciparum Sir2A binding compounds – biochemical, small-molecule microarray, 635 nm fluorescence, primary screen (AID 1098).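 Further: score merges spot fluorescence intensity with its signal-to-noise ratio.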 The following applies: fluorescence 635 nm, higher = more signal.
Experiment [12] in a line: probe aDKK1 binding to arrayed compounds – biochemical, biotinylated probe, 635/667 nm fluorescence, primary screen (AID 1099).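 Further: score merges 667nm spot fluorescence with signal to noise across triplicate slides; reference of the scale not given here.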 The following applies: small-molecule microarray, higher = more signal.
Experiment [13] can be described thus: probe aCHRDL2 binding to arrayed compounds – biochemical, biotinylated probe, 635/667 nm fluorescence, primary screen (AID 1100). The following applies: small-molecule microarray, higher = more signal.
Experiment [14] in a line: change in splice reporter luminescence, either direction, cell-based, HEK293, spliceosome inhibition project, primary screen (AID 1101).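 Further: HEK293 cells carrying a splicing-competent luciferase reporter gene; test concentration not given here.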 Conditions: HEK293 splicing luciferase reporter, 24 h, higher = more signal, called active from +8 up or from −8 down.
For experiment [15], the target named is Fibroblast growth factor 10 (Homo sapiens) (UniProt O15520). Put plainly: compounds binding fibroblast growth factor 10 – biochemical, small-molecule microarray, 635 nm fluorescence, primary screen (AID 1102). The following applies: FGF10 binding, fluorescence 635 nm, higher = more signal.
Chain of Fibroblast growth factor 10 (Homo sapiens) (O15520 whole entry, looked up): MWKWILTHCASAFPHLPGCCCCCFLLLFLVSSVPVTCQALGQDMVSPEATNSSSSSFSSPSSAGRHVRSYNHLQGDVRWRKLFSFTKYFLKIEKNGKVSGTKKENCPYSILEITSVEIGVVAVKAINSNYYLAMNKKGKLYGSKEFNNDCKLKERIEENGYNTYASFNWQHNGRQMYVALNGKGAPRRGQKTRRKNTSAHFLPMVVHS
Experiment [16] concerns glycogen synthase kinase-3 (GSK3A per assay name; protocol says GSK3B). Put plainly: compounds binding glycogen synthase kinase-3 – biochemical, small-molecule microarray, 635 nm fluorescence, GSK3A, primary screen (AID 1103). Further: the record names both GSK3A and GSK3B. The following applies: fluorescence 635 nm, higher = more signal.
Experiment [17] has as its target Epidermal growth factor receptor (Homo sapiens) (UniProt P00533). Put plainly: compounds binding epidermal growth factor receptor – biochemical, small-molecule microarray, 635 nm fluorescence, primary screen (AID 1104).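 Further: score merges 667 nm emission intensity with spot signal to noise over triplicate slides.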 The following applies: EGFR binding, higher = more signal.
In experiment [18] the target is Follistatin-related protein 3 (Homo sapiens) (UniProt O95633). Put plainly: compounds binding follistatin-related protein 3 – biochemical, small-molecule microarray, 635 nm fluorescence, primary screen (AID 1105).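 Further: score merges emission near 667 nm and signal to noise per printed spot across three slides.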 The following applies: FSTL3 binding, higher = more signal.
Chain of Follistatin-related protein 3 (Homo sapiens) (O95633 whole entry, looked up): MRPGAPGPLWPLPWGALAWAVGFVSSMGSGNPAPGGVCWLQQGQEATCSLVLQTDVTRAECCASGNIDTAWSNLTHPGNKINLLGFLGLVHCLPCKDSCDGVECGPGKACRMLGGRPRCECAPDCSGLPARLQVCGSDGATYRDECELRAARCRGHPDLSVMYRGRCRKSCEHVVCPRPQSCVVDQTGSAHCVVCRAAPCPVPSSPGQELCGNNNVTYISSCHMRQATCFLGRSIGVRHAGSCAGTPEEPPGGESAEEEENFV
Experiment [19] deals with Dickkopf-related protein 1 (Homo sapiens) (UniProt O94907). Put plainly: small molecules binding DKK1 protein – biochemical, small-molecule microarray, 635 nm fluorescence scan, primary screen (AID 1106).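 Further: score merges emission near 667 nm with signal to noise over three replicate slides.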 Conditions: higher = more signal.
Chain of Dickkopf-related protein 1 (Homo sapiens) (O94907 whole entry, looked up): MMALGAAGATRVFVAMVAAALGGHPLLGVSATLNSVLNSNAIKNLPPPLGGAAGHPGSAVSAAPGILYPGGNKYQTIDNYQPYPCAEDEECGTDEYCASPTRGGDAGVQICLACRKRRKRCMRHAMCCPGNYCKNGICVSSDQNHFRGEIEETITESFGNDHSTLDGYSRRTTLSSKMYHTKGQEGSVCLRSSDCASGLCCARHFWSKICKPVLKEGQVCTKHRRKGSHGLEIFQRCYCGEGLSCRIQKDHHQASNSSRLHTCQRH
The subject of experiment [20] is Inhibin beta A chain (activin A). Nature of the experiment: small molecules binding activin A – biochemical, small-molecule microarray, 635 nm fluorescence scan, primary screen (AID 1107).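 Further: mouse activin A protein probed at 4.33 µg/mL on printed slides; score merges bound-protein fluorescence near 667 nm with spot signal-to-noise.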 The following applies: INHBA, higher = more signal.

Chain of Neurogenic locus notch homolog protein 3 (Homo sapiens) (Q9UM47 whole entry, looked up): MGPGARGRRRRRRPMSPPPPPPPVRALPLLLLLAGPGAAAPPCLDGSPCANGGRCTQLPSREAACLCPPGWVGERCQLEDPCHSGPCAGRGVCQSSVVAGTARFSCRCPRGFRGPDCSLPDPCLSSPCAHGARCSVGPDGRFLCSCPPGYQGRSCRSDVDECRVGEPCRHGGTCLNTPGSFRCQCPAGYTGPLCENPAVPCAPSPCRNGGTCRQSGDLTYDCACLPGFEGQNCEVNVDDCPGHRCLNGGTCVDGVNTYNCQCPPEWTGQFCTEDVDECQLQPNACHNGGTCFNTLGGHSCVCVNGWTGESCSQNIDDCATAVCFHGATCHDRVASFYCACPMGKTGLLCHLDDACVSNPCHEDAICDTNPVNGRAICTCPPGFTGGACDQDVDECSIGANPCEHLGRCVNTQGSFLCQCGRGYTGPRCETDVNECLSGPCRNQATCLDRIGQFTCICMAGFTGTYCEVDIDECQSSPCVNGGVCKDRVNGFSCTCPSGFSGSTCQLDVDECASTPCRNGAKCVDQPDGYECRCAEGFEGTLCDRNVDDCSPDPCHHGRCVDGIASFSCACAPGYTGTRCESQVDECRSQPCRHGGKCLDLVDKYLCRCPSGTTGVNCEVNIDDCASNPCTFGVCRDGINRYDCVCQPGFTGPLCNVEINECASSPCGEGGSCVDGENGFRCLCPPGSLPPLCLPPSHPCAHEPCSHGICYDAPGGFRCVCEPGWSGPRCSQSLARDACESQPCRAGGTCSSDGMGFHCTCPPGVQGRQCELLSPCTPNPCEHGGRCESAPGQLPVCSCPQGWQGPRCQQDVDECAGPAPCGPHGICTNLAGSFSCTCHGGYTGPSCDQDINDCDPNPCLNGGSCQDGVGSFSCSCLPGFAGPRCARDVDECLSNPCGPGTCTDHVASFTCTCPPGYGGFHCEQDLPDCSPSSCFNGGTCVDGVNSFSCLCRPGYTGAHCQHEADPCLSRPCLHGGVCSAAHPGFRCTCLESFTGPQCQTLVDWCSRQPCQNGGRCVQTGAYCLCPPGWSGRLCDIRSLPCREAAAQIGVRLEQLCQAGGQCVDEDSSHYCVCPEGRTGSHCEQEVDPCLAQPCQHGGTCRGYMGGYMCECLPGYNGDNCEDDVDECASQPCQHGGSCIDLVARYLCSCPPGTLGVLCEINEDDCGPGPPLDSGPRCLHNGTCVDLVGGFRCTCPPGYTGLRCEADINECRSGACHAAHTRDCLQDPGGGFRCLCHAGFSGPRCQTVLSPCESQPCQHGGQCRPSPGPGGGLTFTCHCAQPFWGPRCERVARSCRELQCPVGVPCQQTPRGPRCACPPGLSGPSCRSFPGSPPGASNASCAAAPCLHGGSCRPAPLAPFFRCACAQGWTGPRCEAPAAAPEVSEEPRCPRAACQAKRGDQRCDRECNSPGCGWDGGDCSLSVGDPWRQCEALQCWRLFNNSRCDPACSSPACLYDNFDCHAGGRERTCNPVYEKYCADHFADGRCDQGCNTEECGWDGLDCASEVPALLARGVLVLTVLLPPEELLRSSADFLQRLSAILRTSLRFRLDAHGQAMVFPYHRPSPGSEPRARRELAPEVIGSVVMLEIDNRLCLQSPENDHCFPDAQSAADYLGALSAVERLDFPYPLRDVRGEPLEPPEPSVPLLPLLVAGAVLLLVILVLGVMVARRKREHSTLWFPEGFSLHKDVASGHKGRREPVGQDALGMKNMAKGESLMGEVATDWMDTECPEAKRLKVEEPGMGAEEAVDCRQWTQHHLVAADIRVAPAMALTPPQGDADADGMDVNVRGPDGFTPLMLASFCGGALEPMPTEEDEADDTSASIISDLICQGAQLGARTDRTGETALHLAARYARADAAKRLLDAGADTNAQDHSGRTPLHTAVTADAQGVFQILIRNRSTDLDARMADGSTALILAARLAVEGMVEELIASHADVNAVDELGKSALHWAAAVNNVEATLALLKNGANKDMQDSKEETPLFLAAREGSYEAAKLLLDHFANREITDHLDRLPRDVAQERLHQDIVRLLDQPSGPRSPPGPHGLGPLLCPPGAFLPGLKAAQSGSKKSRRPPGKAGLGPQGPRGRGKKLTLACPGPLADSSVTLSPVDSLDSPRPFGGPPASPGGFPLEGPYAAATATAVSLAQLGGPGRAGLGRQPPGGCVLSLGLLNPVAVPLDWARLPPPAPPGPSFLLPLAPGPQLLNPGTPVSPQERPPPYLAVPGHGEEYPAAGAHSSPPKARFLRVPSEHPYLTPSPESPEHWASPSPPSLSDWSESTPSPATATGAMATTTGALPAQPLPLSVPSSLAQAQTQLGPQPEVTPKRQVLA
Chain of Epidermal growth factor receptor (Homo sapiens) (P00533 whole entry, looked up): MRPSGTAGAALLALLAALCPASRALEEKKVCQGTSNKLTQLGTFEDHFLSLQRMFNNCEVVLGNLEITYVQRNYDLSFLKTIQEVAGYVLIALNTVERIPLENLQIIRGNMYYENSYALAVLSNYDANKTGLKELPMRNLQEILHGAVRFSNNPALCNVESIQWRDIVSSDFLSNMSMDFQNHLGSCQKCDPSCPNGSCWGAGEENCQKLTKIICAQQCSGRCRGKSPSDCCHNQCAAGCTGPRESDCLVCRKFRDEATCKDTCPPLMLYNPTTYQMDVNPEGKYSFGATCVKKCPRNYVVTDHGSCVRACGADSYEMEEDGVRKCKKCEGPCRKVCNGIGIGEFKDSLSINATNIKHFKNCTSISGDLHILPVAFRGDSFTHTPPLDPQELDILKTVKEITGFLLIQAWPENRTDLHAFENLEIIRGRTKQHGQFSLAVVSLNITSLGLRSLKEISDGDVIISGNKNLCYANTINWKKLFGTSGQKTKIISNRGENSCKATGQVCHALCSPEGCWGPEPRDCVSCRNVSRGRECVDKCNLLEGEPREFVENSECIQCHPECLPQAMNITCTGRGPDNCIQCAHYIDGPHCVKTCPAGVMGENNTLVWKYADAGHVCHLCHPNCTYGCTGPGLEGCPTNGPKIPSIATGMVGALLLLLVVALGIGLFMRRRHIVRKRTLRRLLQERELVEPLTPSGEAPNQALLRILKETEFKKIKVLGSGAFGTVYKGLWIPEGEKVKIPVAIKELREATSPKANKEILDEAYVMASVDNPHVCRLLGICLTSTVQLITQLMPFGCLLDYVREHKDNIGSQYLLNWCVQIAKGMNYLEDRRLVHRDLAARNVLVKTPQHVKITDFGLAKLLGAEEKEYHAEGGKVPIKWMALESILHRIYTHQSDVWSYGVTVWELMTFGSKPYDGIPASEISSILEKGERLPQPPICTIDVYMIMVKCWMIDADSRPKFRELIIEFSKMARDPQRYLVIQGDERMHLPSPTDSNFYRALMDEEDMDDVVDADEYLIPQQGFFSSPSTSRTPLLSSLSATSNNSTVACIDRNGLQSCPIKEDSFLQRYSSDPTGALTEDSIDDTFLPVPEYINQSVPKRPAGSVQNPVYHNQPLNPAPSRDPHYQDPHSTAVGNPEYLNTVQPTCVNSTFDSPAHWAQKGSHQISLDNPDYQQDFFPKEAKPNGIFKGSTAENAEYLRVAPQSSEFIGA

For `COC(=O)[C@H](C)NC(=O)CC=C[C@@H](C)[C@@H]1C=C[C@H](O)[C@@H](CO)O1`, the composite z-score in [1] is 0.854; in [5], 0.248; in experiment [7], -0.0381; in [8] it was 1.34; in experiment [9] it was 0.873; in experiment [10] it was 0.241. In addition, the composite z-score in experiment [11] was 0.141; in experiment [12], -0.607; in experiment [13] it was -1.28; in experiment [15], 0.6; in experiment [16] it was 0.902; in experiment [17], 0.643. Besides, the composite z-score stood at 0.948 in experiment [18], 1.3 in experiment [19] and 0.229 in experiment [20]. The z-score in [2] is 0.351 (inactive); in experiment [3], 0.245 (inactive); in experiment [4] it was 0.358 (inactive); in [6], 1.02 (inactive); in [14], 0.386 (inactive).
Turning to `CC(=O)OC[C@H]1O[C@H](CC=NO[C@@H](C)c2cc(-c3c(C)cc(C)cc3C)no2)C=C[C@@H]1OC(C)=O`, the composite z-score is -0.0654 in experiment [1]; -0.382 in [5]; -0.212 in experiment [7]; 0.342 in [8]; 0.106 in experiment [9]; -0.0662 in [10]. The composite z-score is -0.229 in [11]; -0.341 in experiment [12]; 0.0256 in experiment [13]; -0.151 in [15]; -0.55 in experiment [16]; 0.0164 in experiment [17]. In addition, the composite z-score in experiment [18] is -0.037; in experiment [19] it was -0.0281; in experiment [20], 0.363. Besides, the z-score in [2] was 0.208 (inactive); in experiment [3], -0.0489 (inactive); in [4], 0.523 (inactive); in experiment [6] it was -0.542 (inactive); in experiment [14], 0.708 (inactive).
With `C=CC[C@@H]1C=CC(ON=C(C)C)[C@@H](CO)O1` (stereo not given in full), the composite z-score was -0.316 in experiment [1]; -0.632 in experiment [5]; -0.103 in experiment [7]; -0.117 in [8]; -1.08 in experiment [9]; -0.215 in [10]. Further, the composite z-score in experiment [11] is 0.24; in experiment [12], -0.011; in experiment [13] it was -0.127; in experiment [15] it was -0.766; in [16], -0.689; in experiment [17], 0.0691. The figures for the composite z-score in experiment [18], in experiment [19] and in [20] were -0.899, -0.307 and 1.14, respectively. In addition, the z-score is 1.03 (inactive) in experiment [2]; 0.446 (inactive) in experiment [3]; 1.16 (inactive) in experiment [4]; 0.452 (inactive) in experiment [6]; 0.304 (inactive) in experiment [14].
As for `C=CC[C@@H]1C=C[C@H](ON=CC[C@@H]2C=C[C@H](OC(C)=O)[C@@H](COC(C)=O)O2)[C@@H](CO)O1`, the composite z-score in experiment [1] was found to be 1.26; in experiment [5], 1.3; in experiment [7], 0.235; in [8], 0.984; in [9] it was 1.05; in experiment [10] it was 0.169. The composite z-score is 1.01 in experiment [11]; 0.182 in experiment [12]; -0.293 in experiment [13]; 0.262 in [15]; 0.765 in experiment [16]; 0.661 in experiment [17]. The composite z-score was 1.17 in [18], 0.764 in experiment [19] and 0.211 in [20]. The z-score was 0.953 (inactive) in [2]; 0.489 (inactive) in experiment [3]; 0.476 (inactive) in experiment [4]; 0.558 (inactive) in [6]; 0.743 (inactive) in experiment [14].
In the case of `CO[C@H]1COC(=O)CC=C[C@@H](C)COC(=O)[C@H]2CCCN2C(=O)CC=C[C@H]1C`, the composite z-score in [1] was 1.55; in experiment [5], 0.128; in experiment [7], -0.194; in experiment [8], 1.86; in [9] it was -0.341; in experiment [10], 0.0129. For the same compound, the composite z-score was 1.3 in [11]; -0.268 in experiment [12]; -1.16 in experiment [13]; 0.756 in experiment [15]; 1.01 in [16]; 1.29 in experiment [17]. Further, the composite z-score turned out to be 1.45 in experiment [18], 1.9 in experiment [19] and 1.32 in experiment [20]. Besides, the z-score in experiment [2] is 0.591 (inactive); in [3], -0.74 (inactive); in experiment [4], 0.0488 (inactive); in experiment [6], 0.457 (inactive); in experiment [14] it was -0.104 (inactive).
